# Data: PMC7862700, “An all-to-all approach to the identification of sequence-specific readers for epigenetic DNA modifications on cytosine”
# Key:
# Test in all cases: DAPPL (digital affinity profiling via proximity ligation, sequencing); 10 mM Tris-HCl pH 7.5, 50 mM NaCl, 1 mM DTT, 4% glycerol, room temperature, 30 min; GST-TFs on glutathione beads, 16-mer random dsDNA library, 0.1% formaldehyde crosslink after washing; high values mean tight binding
# Conditions in all cases: protein: recombinant; tags: N-terminal GST; dsDNA, one strand shown
# [1] = target: T1, ELK1 (Homo sapiens, UniProt P19419 1-428)
# T1 sequence: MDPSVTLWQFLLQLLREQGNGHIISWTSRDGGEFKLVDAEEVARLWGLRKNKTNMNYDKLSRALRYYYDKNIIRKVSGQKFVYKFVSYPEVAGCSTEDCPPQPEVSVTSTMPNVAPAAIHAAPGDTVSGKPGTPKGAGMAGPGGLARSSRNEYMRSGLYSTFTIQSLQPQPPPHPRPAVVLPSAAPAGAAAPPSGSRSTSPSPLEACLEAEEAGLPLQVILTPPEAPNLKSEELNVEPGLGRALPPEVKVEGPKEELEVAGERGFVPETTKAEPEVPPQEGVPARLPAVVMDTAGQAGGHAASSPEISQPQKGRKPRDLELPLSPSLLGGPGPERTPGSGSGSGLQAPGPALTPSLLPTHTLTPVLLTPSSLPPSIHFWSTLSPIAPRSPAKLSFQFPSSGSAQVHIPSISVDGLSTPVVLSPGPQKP
# Method in brief: (§1)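 Pools were built from human transcription factors expressed in yeast as GST fusions, captured on glutathione beads and DNA-barcoded, along with a tag-only sample. Incubation with 200 nmole of a 16-mer random double-stranded DNA library lasted 30 min at room temperature in Tris/NaCl/DTT/glycerol buffer, and was followed by washing, 0.1% formaldehyde crosslinking, proximity ligation, PCR amplification and Illumina NextSeq500 sequencing. Binding signal is the quotient of each hexamer's read frequency for a factor and its frequency for the tag-only sample.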
# [2] = target: T2, GABPA (Homo sapiens, UniProt Q06546 1-454)
# T2 sequence: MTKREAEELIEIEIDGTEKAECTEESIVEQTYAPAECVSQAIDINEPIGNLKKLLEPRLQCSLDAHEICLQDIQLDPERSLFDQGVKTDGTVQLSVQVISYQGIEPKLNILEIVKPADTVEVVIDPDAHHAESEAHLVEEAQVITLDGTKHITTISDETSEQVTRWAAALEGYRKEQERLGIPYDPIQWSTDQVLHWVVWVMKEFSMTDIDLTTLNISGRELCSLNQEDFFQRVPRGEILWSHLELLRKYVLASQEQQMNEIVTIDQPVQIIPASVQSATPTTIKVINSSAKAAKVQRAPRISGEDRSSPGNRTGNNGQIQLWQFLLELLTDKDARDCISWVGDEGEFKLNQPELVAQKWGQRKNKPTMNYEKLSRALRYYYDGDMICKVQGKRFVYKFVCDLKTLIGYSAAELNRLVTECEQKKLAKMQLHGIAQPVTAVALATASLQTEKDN
# Method in brief: as §1
# [3] = target: T3, ERG (Homo sapiens, UniProt P11308 1-479)
# T3 sequence: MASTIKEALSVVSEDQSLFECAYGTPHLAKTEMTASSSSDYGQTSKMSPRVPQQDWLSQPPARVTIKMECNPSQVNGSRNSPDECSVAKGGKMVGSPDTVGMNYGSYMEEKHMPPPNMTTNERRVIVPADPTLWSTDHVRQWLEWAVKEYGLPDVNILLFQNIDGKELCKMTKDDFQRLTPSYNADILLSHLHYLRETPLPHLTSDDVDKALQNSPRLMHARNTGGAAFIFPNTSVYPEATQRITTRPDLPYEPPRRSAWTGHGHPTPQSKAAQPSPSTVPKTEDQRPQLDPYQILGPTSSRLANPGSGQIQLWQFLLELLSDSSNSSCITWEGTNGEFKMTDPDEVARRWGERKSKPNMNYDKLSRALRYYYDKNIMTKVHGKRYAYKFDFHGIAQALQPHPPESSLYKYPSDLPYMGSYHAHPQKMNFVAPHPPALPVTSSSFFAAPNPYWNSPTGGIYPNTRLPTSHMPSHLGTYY
# Method in brief: as §1
# [4] = target: ELF1 (Homo sapiens, UniProt P32519 1-619)
# Method in brief: as §1
# [5] = target: SPIB (Homo sapiens, UniProt Q01892 1-262)
# Method in brief: as §1
# [6] = target: T4, FEV (Homo sapiens, UniProt Q99581 1-238)
# T4 sequence: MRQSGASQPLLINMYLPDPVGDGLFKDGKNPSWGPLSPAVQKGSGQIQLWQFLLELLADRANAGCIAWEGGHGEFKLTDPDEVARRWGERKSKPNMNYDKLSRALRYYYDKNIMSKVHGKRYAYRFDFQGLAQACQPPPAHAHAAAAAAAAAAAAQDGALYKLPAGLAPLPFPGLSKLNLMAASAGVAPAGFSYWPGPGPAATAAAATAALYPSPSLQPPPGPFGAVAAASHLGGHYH
# Method in brief: as §1
# [7] = target: ETV5 (Homo sapiens, UniProt P41161 1-510)
# Method in brief: as §1
# [8] = target: ELF4 (Homo sapiens, UniProt Q99607 1-663)
# Method in brief: as §1
# [9] = target: T5, ELK4 (Homo sapiens, UniProt P28324-2 1-405)
# T5 sequence: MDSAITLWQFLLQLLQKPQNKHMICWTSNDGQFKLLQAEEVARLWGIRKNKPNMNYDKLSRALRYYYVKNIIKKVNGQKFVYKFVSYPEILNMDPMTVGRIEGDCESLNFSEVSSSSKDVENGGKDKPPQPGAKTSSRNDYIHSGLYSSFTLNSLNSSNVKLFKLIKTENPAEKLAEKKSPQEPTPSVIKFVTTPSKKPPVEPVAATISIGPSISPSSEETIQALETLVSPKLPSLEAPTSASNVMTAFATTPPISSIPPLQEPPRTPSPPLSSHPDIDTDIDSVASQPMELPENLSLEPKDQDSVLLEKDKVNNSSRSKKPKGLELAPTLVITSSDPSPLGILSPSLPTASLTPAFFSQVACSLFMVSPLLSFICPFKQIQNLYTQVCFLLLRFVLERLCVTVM
# Method in brief: as §1
# [10] = target: T6, ETV2 (Homo sapiens, UniProt O00321 1-342)
# T6 sequence: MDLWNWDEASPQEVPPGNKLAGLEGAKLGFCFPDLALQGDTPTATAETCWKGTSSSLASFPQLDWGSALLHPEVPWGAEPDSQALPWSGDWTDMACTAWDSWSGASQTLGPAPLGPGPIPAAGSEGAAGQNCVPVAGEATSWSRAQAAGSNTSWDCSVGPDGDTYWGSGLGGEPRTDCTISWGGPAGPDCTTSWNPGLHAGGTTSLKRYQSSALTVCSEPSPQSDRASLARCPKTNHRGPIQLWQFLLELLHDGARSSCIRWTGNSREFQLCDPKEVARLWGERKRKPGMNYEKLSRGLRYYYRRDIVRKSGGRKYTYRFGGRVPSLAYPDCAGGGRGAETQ
# Method in brief: as §1
# [11] = target: ETV1 (Homo sapiens, UniProt P50549 1-477)
# Method in brief: as §1
# [12] = target: T7, ETV3L (Homo sapiens, UniProt Q6ZN32 1-361)
# T7 sequence: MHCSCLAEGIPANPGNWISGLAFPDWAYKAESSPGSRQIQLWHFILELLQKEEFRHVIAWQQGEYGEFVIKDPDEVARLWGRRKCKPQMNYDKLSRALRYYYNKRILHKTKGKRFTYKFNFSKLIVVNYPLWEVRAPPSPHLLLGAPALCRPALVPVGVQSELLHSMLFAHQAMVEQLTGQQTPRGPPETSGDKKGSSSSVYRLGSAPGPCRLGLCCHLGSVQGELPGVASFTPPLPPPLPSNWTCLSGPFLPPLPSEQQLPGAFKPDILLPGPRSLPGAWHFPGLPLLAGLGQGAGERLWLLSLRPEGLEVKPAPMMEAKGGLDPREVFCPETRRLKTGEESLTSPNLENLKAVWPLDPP
# Method in brief: as §1
# [13] = target: T8, ETS2 (Homo sapiens, UniProt P15036 1-469)
# T8 sequence: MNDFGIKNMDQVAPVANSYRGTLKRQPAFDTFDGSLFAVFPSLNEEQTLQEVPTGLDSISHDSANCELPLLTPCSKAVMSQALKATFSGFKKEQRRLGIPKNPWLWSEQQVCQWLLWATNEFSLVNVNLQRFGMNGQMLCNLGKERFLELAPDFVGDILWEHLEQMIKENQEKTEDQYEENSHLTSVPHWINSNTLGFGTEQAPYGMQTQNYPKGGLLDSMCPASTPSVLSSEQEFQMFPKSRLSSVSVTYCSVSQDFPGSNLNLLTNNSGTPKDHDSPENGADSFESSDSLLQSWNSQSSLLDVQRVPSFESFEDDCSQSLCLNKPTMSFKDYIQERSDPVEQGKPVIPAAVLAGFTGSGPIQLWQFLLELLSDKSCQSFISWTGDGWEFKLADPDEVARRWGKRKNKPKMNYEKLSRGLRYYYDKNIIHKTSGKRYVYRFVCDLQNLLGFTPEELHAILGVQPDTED
# Method in brief: as §1
# [14] = target: T9, ETV3 (Homo sapiens, UniProt P41162-2 1-143)
# T9 sequence: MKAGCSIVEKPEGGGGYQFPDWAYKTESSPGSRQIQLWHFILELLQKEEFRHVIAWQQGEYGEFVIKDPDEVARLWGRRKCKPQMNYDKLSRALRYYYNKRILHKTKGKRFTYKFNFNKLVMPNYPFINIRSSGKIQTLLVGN
# Method in brief: as §1
# [15] = target: ETV6 (Homo sapiens, UniProt P41212 1-452)
# Method in brief: as §1
# Sequence of ETV5 (P41161 whole entry): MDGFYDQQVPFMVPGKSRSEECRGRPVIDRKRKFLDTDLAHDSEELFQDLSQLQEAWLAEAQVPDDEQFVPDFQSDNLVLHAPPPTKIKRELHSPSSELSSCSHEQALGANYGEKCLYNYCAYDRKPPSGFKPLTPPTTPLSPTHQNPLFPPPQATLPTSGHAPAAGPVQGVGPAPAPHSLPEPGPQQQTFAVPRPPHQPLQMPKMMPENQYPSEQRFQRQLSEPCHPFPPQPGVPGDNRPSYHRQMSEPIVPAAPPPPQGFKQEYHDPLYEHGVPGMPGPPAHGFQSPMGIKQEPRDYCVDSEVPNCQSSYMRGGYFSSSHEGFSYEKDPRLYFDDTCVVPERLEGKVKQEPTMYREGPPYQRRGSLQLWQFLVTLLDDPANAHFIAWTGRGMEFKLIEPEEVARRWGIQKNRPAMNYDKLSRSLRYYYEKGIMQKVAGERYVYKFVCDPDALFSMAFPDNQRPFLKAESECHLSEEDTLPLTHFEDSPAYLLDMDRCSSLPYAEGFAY
# Sequence of ELF1 (P32519 whole entry): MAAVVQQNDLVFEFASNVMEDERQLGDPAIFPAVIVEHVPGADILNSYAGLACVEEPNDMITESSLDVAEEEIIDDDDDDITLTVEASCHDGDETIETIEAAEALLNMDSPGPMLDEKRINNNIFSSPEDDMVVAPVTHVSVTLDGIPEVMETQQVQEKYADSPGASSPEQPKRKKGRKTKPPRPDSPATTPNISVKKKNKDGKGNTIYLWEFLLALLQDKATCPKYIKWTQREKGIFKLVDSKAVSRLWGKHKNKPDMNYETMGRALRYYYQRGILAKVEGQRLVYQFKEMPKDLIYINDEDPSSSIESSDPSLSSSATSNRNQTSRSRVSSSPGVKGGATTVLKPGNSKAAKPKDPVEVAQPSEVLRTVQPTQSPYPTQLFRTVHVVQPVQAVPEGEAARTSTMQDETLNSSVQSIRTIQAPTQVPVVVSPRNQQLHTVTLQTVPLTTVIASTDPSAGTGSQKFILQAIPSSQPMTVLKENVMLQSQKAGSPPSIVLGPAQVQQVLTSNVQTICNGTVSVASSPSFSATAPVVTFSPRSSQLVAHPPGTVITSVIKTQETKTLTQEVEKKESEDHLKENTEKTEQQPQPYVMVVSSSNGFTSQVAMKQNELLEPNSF
# Sequence of ELF4 (Q99607 whole entry): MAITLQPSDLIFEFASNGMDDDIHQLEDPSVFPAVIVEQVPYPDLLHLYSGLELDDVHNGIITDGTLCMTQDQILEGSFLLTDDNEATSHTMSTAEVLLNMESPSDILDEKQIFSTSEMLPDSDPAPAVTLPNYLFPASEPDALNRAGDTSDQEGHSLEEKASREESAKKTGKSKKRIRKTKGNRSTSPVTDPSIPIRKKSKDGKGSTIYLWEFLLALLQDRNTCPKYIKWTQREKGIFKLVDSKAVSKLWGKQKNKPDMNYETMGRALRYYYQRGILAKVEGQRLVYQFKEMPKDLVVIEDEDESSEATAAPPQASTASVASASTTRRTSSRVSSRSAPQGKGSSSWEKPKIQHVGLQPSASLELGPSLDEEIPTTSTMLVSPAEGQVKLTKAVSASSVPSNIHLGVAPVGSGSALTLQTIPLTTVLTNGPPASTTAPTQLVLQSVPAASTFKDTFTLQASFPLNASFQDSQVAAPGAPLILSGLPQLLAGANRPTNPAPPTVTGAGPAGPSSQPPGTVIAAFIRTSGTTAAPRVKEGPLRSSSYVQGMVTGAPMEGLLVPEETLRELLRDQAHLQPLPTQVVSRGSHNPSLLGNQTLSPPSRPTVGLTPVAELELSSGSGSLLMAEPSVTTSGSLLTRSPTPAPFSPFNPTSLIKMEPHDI
# Sequence of SPIB (Q01892 whole entry): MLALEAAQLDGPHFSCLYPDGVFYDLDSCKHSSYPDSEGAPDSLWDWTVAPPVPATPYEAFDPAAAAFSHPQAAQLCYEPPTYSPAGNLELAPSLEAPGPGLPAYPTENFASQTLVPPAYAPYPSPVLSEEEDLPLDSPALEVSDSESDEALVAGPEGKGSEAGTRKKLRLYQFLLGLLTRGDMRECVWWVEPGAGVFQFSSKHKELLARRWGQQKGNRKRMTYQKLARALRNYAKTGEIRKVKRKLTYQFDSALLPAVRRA
# Sequence of ETV1 (P50549 whole entry): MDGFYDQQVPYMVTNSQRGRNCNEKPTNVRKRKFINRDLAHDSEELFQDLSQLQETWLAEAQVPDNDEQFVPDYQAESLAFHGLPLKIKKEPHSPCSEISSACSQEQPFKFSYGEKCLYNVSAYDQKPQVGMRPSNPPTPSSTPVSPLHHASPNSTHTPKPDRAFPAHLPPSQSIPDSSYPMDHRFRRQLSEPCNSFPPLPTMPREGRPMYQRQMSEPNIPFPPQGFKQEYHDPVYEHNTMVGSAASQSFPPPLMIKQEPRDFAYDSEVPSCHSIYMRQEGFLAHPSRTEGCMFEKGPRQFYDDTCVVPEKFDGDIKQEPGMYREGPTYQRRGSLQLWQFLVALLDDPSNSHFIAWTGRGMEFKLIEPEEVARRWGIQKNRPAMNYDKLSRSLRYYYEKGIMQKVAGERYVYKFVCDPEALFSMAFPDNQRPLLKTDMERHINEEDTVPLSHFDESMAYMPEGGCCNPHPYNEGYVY
# Sequence of ETV6 (P41212 whole entry): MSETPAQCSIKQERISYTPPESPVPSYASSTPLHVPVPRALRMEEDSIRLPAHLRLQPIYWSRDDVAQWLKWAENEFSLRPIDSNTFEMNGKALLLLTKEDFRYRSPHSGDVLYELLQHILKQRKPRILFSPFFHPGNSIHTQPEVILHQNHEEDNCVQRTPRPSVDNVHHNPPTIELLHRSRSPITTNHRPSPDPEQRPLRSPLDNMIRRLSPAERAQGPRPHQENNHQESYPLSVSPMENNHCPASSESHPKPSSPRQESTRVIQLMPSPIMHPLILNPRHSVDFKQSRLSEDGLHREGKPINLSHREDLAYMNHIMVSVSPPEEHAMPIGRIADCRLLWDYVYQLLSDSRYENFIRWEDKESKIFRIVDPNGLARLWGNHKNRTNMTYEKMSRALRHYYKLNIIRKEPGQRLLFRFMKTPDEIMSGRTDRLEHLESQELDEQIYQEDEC
sequence,measurement,setting,value
CCCTGA,binding signal,[1],"1.18 fold enrichment (6-mer frequency, TF over GST control)"
same,binding signal,[2],"1.05 fold enrichment (6-mer frequency, TF over GST control)"
same,binding signal,[3],"1.04 fold enrichment (6-mer frequency, TF over GST control)"
same,binding signal,[4],"1.06 fold enrichment (6-mer frequency, TF over GST control)"
same,binding signal,[5],"1.1 fold enrichment (6-mer frequency, TF over GST control)"
same,binding signal,[6],"1.04 fold enrichment (6-mer frequency, TF over GST control)"
same,binding signal,[7],"1.07 fold enrichment (6-mer frequency, TF over GST control)"
same,binding signal,[8],"1.05 fold enrichment (6-mer frequency, TF over GST control)"
same,binding signal,[9],"1.1 fold enrichment (6-mer frequency, TF over GST control)"
same,binding signal,[10],"1.17 fold enrichment (6-mer frequency, TF over GST control)"
same,binding signal,[11],"1.09 fold enrichment (6-mer frequency, TF over GST control)"
same,binding signal,[12],"1.04 fold enrichment (6-mer frequency, TF over GST control)"
same,binding signal,[13],"1.02 fold enrichment (6-mer frequency, TF over GST control)"
same,binding signal,[14],"1.01 fold enrichment (6-mer frequency, TF over GST control)"
same,binding signal,[15],"1.05 fold enrichment (6-mer frequency, TF over GST control)"
